# Experimental data reported in PubChem BioAssay (EPA / NIEHS).
# “And” between values parts separate entries of the source, which are not always exact repeats. Equal entries are not always repeated. More than one record can exist for a structure, and the calls need not agree. The source made the active and inactive calls. The calls were made as follows: active = hit-call score of the fitted dose curve at least 0.9, where 1 is the maximum; inactive = score below 0.9.
# Read-out: Macrophage colony-stimulating factor (MCSF), CSF1 (gene 1435)
# Test: BSK_hDFCGF_MCSF: BioMAP Diversity Plus: hDFCGF Assay for Macrophage colony-stimulating factor (MCSF) Biomarker Activity (AID 2283060)
# Conditions: AC50: primary human foreskin fibroblasts, actives raise or lower the signal unless noted; outcome: primary human foreskin fibroblasts, actives raise or lower the signal unless noted
# Description: BSK_hDFCGF is a cell-based, multiplexed-readout assay that uses foreskin fibroblast, a human skin primary cell, with measurements taken at 24 hours after chemical dosing in a 96-well plate.BSK_hDFCGF_MCSF is an assay component measured in the BSK_hDFCGF assay. It measures M-CSF antibody related to regulation of gene expression using ELISA technology.Data from the assay component BSK_hDFCGF_MCSF was analyzed into 1 assay endpoint. This assay endpoint, BSK_hDFCGF_MCSF, was analyzed with bidirectional fitting relative to DMSO as the negative control and baseline of activity. Using a type of binding reporter, gain or loss-of-signal activity can be used to understand changes in the signaling as they relate to the gene CSF1. Furthermore, this assay endpoint can be referred to as a primary readout, because this assay has produced multiple assay endpoints where this one serves a signaling function. To generalize the intended target to other relatable targets, this assay endpoint is annotated to the cytokine intended target family, where the subfamily is colony stimulating factor.
# The levels of cell surface (or secreted, indicated by the prefix "s") biomarker endpoints were measured by ELISA. Overt cytotoxicity to cells in confluent adherent cultures (all systems other than the BT system) was assessed by measuring total protein levels using sulforhodamine B (SRB) staining in parallel cultures at the time of biomarker measurements, indicated as SRB endpoints. For proliferation assays for adherent cell types, individual cell types are cultured at sub-confluence and relative cell numbers quantified by SRB staining at time points optimized for each system (48 h: 3C and CASM3C systems; 72 h: BT and HDF3CGF systems; 96 h: SAg system). SRB was performed by staining cells with 0.1% SRB after fixation with 10% TCA and reading wells at 560 nm.Viability and proliferation of PBMC (T cells) was quantified by Alamar Blue reduction for the SAg and BT systems. For PBMC viability (referred to as PBMC Cytotoxicity within the assay endpoint names), cells were plated (75,000/well in a 96-well plate) and then chemical samples added for 1 h before addition of activators, SEB and TSST-1 (20 ng/mL final concentration each). Cells were incubated for 90 h. Then, Alamar Blue (20 uL/well) (Invitrogen, Cat DAL1100) was added for 6 h, and the plates were read with a fluorescence microplate reader at 546/580 nm (excitation/emission). For PBMC proliferation, cells were plated and activated as above but incubated for only 16 h prior to addition of Alamar Blue. Plates were read after 6 h.
SMILES,outcome,AC50
COC(=O)/C=C\C(=O)OC,inactive,–
Sc1nc2ccccc2s1,inactive,–
CCCCC(CC)COC(=O)C=Cc1ccc(OC)cc1 (stereo not drawn),–,15.9 µM (active) and 12.6 µM (active)
Cc1cc(-n2nc3ccc(Cl)cc3n2)c(O)c(C(C)(C)C)c1,inactive,–
CCCCCCC(O)CCCCCCCCCCC(=O)OC (stereo not drawn),inactive,–
COc1ccc(C(=O)c2ccccc2O)c(O)c1,inactive,–
COc1ccccc1Oc1c(NS(=O)(=O)c2ccc(C(C)(C)C)cc2)nc(-c2ncccn2)nc1OCCO,inactive,–
COc1cc(CNC(=O)CCCC/C=C/C(C)C)ccc1O,inactive,–
C1CN(CCOCCN2CCOCC2)CCO1,inactive,–
CCCCCCCCCCCCCCCCCC[N+](C)(C)C,–,3.11 µM (active)
CCCCCCCCCC/C=C/C1CC(=O)OC1=O (stereo not drawn),inactive,–
CC[N+](CC)(CC(=O)Nc1c(C)cccc1C)Cc1ccccc1 (tested in a mixture with another compound),inactive,–
CN(C)Cc1cc(C(C)(C)C)c(O)c(C(C)(C)C)c1,inactive [setting not given],18.3 µM [setting not given] (active)
O=C(C(=O)c1ccccc1)c1ccccc1,inactive,–
Oc1cccc2ccccc12,inactive,–
CN(C)CCC(c1ccc(Cl)cc1)c1ccccn1 (stereo not drawn),inactive,–
Cc1c(C(N)=O)cc([N+](=O)[O-])cc1[N+](=O)[O-],inactive,–
CCCCCCCCCCC1CO1 (stereo not drawn),–,20 µM (active)
CN(C)c1ccc(C(c2ccccc2)c2ccc(N(C)C)cc2)cc1,inactive,–
Cc1cccnc1,inactive,–
O=[N+]([O-])c1cc(S(=O)(=O)Nc2ccccc2)ccc1Nc1ccccc1,–,29.3 µM (active) and 29.5 µM (active)
CCC(C)=NO,inactive,–
OC(C(F)(F)F)(C(F)(F)F)C(O)(C(F)(F)F)C(F)(F)F,–,14.3 µM (active) and 19.2 µM (active)
CCC[Si](OC(C)=O)(OC(C)=O)OC(C)=O,inactive,–
CC(C)CC(=O)CC(C)CC(C)C (stereo not drawn),inactive,–
CC(C)C1OCCN1CCOC(=O)NCCCCCCNC(=O)OCCN1CCOC1C(C)C (stereo not drawn),inactive,–
CC[N+](CC)(CC(=O)Nc1c(C)cccc1C)Cc1ccccc1,inactive,–
